Source: PubChem BioAssay AID449762 (Southern Research Specialized Biocontainment Screening …, 2010)
In all, about 330,000 compounds went through this assay and about 1,900 (0.58%) were called active. Roughly 4% stayed inconclusive and do not appear here. Cut-off read from the data, not from the text of the source: inconclusive = inhibition above about 70% without an active follow-up result; inactive = below that. A selection follows. Potency and affinity values are given separately.

Assay: M. tuberculosis growth inhibition, HTS (AID 449762);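 note: bacterial growth assessed after seven days of incubation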
Conditions: M. tuberculosis H37Rv growth inhibition, 7H9 media; at 25 µM; stronger effect = higher value

| SMILES | inhibition |
| --- | --- |
| CN(C)c1oc(-c2ccc(Cl)cc2)nc1S(=O)(=O)c1ccccc1 | 3.09% (inactive) |
| COc1ccc(CS(=O)(=O)CC(C)(O)c2ccc(Cl)cc2)cc1 (stereo not drawn) | 8.74% (inactive) |
| Cc1cc(C)n(-c2ccc(C(=O)OCC(=O)Nc3cc(S(C)(=O)=O)ccc3Cl)cc2)n1 | 9.43% (inactive) |
| Cc1cc(C(=O)N/N=C/C(Cl)=C/c2ccccc2)c(C)o1 | 2.89% (inactive) |
| CC(/C=N\NC(=O)c1cc(C)oc1C)=C\c1ccccc1 | 5.28% (inactive) |
| COC(=O)c1cc(NC(=O)c2ccc(-c3ccccc3)cc2)ccc1Cl | -0.43% (inactive) |
| CC(C)c1ccc(C(=O)CSc2ncn[nH]2)cc1 | -3.26% (inactive) |
| O=C(CSc1ncn[nH]1)NCc1ccc(Cl)cc1 | 23.7% (inactive) |
| Cc1ccc2c(c1)Oc1ccc([N+](=O)[O-])cc1C(=O)N2 | 3.53% (inactive) |
| Cc1ccc2c(c1)Oc1ccc(NC(=O)CCCl)cc1C(=O)N2 | 11.1% (inactive) |
| Cc1ccc(Cn2c(N)c(S(=O)(=O)c3cccs3)c3nc4ccccc4nc32)cc1 | -12% (inactive) |
| COc1ccc(C(CNC(=O)COc2ccc(-c3ccccc3)cc2)N2CCOCC2)cc1 (stereo not drawn) | -6.25% (inactive) |
| N/C(=N\[N+](=O)[O-])N1CCN(C(=O)c2ccccc2)CC1 | -7.03% (inactive) |
| Cc1ccc(S(=O)(=O)Nc2ccnc3ccccc23)cc1 | -5.18% (inactive) |
| Cc1ccc(S(=O)(=O)Nc2cccc3ncccc23)cc1 | 0.6% (inactive) |
| O=S(=O)(c1ccc(=S)[nH]c1)N1CCCC1 | -0.36% (inactive) |
| CC(CCc1ccccc1)NC(=O)CCNC(=O)c1ccccc1Cl (stereo not drawn) | 0.74% (inactive) |
| O=C(CCSCc1ccccc1F)NCc1cccnc1 | 12.2% (inactive) |
| O=C(Nc1nc2c(s1)CCCC2)c1cc(-c2ccncc2)nc2ccccc12 | -5.59% (inactive) |
| O=C(Nc1nc2c(s1)CCCC2)c1cc(-c2ccccc2)nc2ccccc12 | 65.5% (inactive) |

| SMILES | inhibition |
| --- | --- |
| COc1ccc(-c2ccc3oc(-c4ccc(OC)cc4)c(C#CC4(O)CCCCC4)c3c2)cc1 | 61.2% (inactive) |
| COc1ccc(-c2oc3ccc(-c4ccc(OC)nc4)cc3c2-c2ccc(OC)cc2)cc1 | 3.96% (inactive) |
| CCC(C)(C)NC(=O)C(c1cccs1)N(C(=O)c1ccn[nH]1)c1cccc(OC)c1 (stereo not drawn) | -8.05% (inactive) |
| CN1CCN(c2ccc([N+](=O)[O-])c(-n3nc(-c4ccccc4)c4ccccc4c3=O)c2)CC1 | 38.4% (inactive) |
| Cc1nn(-c2cc(N3CCCC3)ccc2[N+](=O)[O-])c(=O)c2ccccc12 | -3.75% (inactive) |
| COc1cc(C=O)ccc1OCC(=O)N1CCOCC1 | -0.06% (inactive) |
| CCC1(CC)Cc2ccccc2-c2nc(CN3CCOCC3)[nH]c(=O)c21 | 51.6% (inactive) |
| CCc1nc2c(c(=O)[nH]1)C(CC)(CC)Cc1ccccc1-2 | 5.03% (inactive) |
| O=C(Nc1cccc(S(=O)(=O)N2CCCC2)c1)c1cc(=O)[nH]c2ccccc12 | -4.61% (inactive) |
| Cc1nc2ccc(NC(=O)c3ccccc3)cc2s1 | 3.89% (inactive) |
| Cc1nc2ccc(Oc3ccccc3)cc2s1 | 7.08% (inactive) |
| Cn1c(=O)n(C)c2cc(NC(=O)c3cc4ccccc4o3)ccc21 | 6.91% (inactive) |
| COc1ccc(-n2cc(CNCCCn3ccnc3)c(-c3ccccc3Cl)n2)cc1 | 13.2% (inactive) |
| COc1ccc(-n2cc(CNCCc3nc(C)cc(C)n3)c(-c3ccccc3Cl)n2)cc1 | 68.4% (inactive) |
| COc1ccc(OCCN2C(=O)c3ccccc3C2=O)c([N+](=O)[O-])c1 | -4.41% (inactive) |
| COc1cc2[nH]c(C(=O)NCCc3ccccc3)cc2c(OC)c1OC | 0.36% (inactive) |
| COC(=O)c1cnn(-c2ccc(C)c(C)c2)c1-n1cccc1 | 3% (inactive) |
| Cc1c(Cl)ccc2c1NC(=O)C21NC(CCC(N)=O)[C@H]2C(=O)N(c3ccc(Cl)cc3)C(=O)[C@H]21 (stereo partly drawn) | -9% (inactive) |
| Cc1c(Cl)ccc2c1NC(=O)[C@]21N[C@@H](CCC(N)=O)[C@H]2C(=O)N(c3ccc(F)cc3)C(=O)[C@H]21 | -5.78% (inactive) |
| CC(=O)N(C)c1ccc(OCC(O)Cn2c(C)nc3ccccc32)cc1 (stereo not drawn) | 0.96% (inactive) |

| SMILES | inhibition |
| --- | --- |
| CCC(c1nnc(SCC(=O)Nc2cc(S(C)(=O)=O)ccc2Cl)n1Cc1ccccc1)N(C)C (stereo not drawn) | -14.3% (inactive) |
| C=CCSc1n[nH]c(-c2ccc(OC)cc2)n1 | -6.49% (inactive) |
| C=CCSc1n[nH]c(-c2ccc(OCCC)cc2)n1 | 56.7% (inactive) |
| Cc1ccc(NC(=O)c2ccc(OC(=O)COc3ccc(Cl)c(C)c3)cc2)cc1 | -2.96% (inactive) |
| COc1ccc(Cc2[nH]n3c(=O)c(Cl)c(C)nc3c2-c2ccccc2)cc1 | 35.3% (inactive) |
| O=C(Cn1nc(CNc2ccc(Cl)cc2)[n+]2c1CCCCC2)c1ccccc1 | 0.81% (inactive) |
| O=C(Cn1nc(CNc2ccc(Br)cc2)[n+]2c1CCCCC2)c1ccc([N+](=O)[O-])cc1 | 64.9% (inactive) |
| CCCCN1C(=O)C(=O)N(c2ccccc2)C1=S | 5.31% (inactive) |
| COC(=O)CN(C(=S)Nc1ccc(F)cc1)C1CC(=O)N(c2ccccc2)C1=O (stereo not drawn) | 5.39% (inactive) |
| O=C(O)/C(=C\c1ccc2ccccc2c1)c1cccc2ccccc12 | 2.24% (inactive) |
| CN1C(=O)/C(=C/c2ccccc2Cl)Sc2ccc(C(=O)N3CCCC3)cc21 | 69.8% (inactive) |
| COc1ccc(/C=C2\Sc3ccc(C(=O)N4CCCC4)cc3N(C)C2=O)cc1OC | 7.11% (inactive) |
| Cn1ncc([N+](=O)[O-])c1C(=O)Nc1ccc(-c2nc3ccccc3o2)cc1 | 1.46% (inactive) |
| COc1ccc(/C=C/C(=O)NCCOc2ccc(C)cc2)cc1 | -2.38% (inactive) |
| NC(=O)CC(NC(=O)c1ccccc1)c1ccc(NC2CCCC2)c([N+](=O)[O-])c1 (stereo not drawn) | 0.75% (inactive) |
| CN(C)CCCn1c2c(c(SCC(=O)Nc3cccc4ccccc34)nc1=O)CCC2 | 0.83% (inactive) |
| Fc1cccc(CCN2CCNC[C@@H]2Cc2ccccc2)c1 | -4.28% (inactive) |
| c1ccc(C[C@H]2CNCCN2CCc2cccc3ccccc23)cc1 | 53.6% (inactive) |
